Source: PubChem BioAssay (several laboratories)
In the library only some 3.5% were active in any assay of this set; here they are far more common.
Mcl-1 Bim block: human Bim-Mcl-1 interaction inhibition. Q07820. 0.1% of 190,000 active. inhibition, % at 10 µM. Bead-based flow cytometry, Bim peptide-Mcl-1 binding; in the data active means inhibition above about 40%;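 further: 0% = no compound tracer wells and 100% = peptide blocker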
Target sequence (Q07820 whole entry, looked up): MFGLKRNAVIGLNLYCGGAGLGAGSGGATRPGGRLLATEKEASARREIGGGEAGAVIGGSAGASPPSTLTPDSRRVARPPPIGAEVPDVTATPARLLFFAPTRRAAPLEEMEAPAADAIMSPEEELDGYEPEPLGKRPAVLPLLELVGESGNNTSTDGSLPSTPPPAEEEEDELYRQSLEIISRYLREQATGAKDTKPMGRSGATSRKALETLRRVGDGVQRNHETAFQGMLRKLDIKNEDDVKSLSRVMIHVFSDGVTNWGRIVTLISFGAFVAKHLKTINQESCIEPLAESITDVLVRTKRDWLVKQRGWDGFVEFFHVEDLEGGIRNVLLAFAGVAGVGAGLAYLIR
Hck Nef HTS: blocks Nef-activated human Hck kinase; 0.68% of 220,000 active; Recombinant Hck-YEEI plus Nef, Z-Lyte FRET kinase assay; AID 463187; inhibition, % at 20 µM;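 active means Hck-Nef kinase inhibition above about 50%, limit read from the data; inactive means inhibition below that limit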;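 further: 0% = DMSO with Hck plus Nef and 100% = Hck alone without Nef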
Mcl1 Noxa PPI: disrupts binding of human Mcl-1 to Noxa peptide. Q07820. TR-FRET Mcl-1/Noxa peptide binding, 2 h. inhibition, % at 21.7 µM. 1.5% of 220,000 active. AID 1022;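 active means compounds that cut the protein-peptide binding signal by more than 50% relative to plate controls in a single-dose test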;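 further: His-tagged Mcl-1 with rhodamine Noxa BH3 peptide and terbium anti-His antibody; 0% = Mcl-1 plus Noxa peptide wells and 100% = peptide-only wells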
Mcl1 Bid PPI: Mcl-1/Bid interaction inhibition. Q07820. TR-FRET Mcl-1/Bid-Dy647 peptide binding, 1536-well. inhibition, % at 21.7 µM. 0.97% of 220,000 active;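 active means compounds that cut the binding signal by more than half at the single screening dose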;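 further: His-tagged Mcl-1 with europium anti-His antibody binding Bid BH3 peptide; 0% = Mcl-1 plus peptide wells and 100% = peptide-only wells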
14-3-3 Bad inh: disrupts binding of bovine 14-3-3 zeta to phospho-Bad peptide; P63103; TR-FRET 14-3-3zeta/Dy647-pBad peptide displacement, 1 h; inhibition, % at 21.7 µM; 0.71% of 220,000 active; AID 781;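 active means inhibition above about 70%, limit read from the data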;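 further: 0% = full 14-3-3 plus peptide FRET controls and 100% = background without 14-3-3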
Target sequence (P63103 whole entry, looked up): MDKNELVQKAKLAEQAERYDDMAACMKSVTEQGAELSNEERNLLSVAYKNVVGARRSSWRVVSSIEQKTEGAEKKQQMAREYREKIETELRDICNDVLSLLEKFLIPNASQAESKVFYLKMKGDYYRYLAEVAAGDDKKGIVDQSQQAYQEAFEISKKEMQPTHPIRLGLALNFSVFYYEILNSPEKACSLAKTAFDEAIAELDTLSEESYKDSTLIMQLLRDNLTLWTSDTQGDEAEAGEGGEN
eIF4E 4G PPI: eIF4E/eIF4G interaction inhibition in translation initiation; AID 782; TR-FRET eIF4E-eIF4GI(517-606) binding, 2 h; inhibition, % at 21.7 µM; 0.37% of 220,000 active;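 active means inhibition above about 30%, limit read from the data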;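 further: 0% = full FRET control wells and 100% = background wells lacking eIF4GI fragment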
Active calls of the source: *; . = not tested or not shown; [ ] = another dose, or the depositor's remark.

SMILES	Mcl-1 Bim block	Hck Nef HTS	Mcl1 Noxa PPI	Mcl1 Bid PPI	14-3-3 Bad inh	eIF4E 4G PPI
COc1ccc(CC(=O)n2nc(-c3ccccc3)nc2NCc2ccco2)cc1	-4	1	8	-12	78*	2
O=C(c1ccccc1CCc1ccccc1)N1CCOCC1	-4	12	2	57*	10	5
O=C(CSc1ccsc1[N+](=O)[O-])Nc1cccc(F)c1	0	32	98*	-47	51	50*
Cc1ccc(-n2[nH]c(C)c(C=Nc3ccc(S(=O)(=O)Nc4nccs4)cc3)c2=O)cc1	1	3	10	-65	8	6
Clc1ccc2oc(-c3cccnc3NCc3ccccc3)nc2c1	-4	90*	11	8	1	-5
CCOC(=O)c1ccc(NC(=O)COc2ccccc2OC)cc1	-4	1	3	0	83*	-1
Cc1cc(C)nc(NS(=O)(=O)c2ccc(N)cc2)n1	-3	1	-11	-8	4	-3
COc1ccc(C2Nc3ccccc3C(=O)N2NC(C)=O)cc1OC (stereo unspecified)	0	24	9	-6	-12	-3
O=C(Cn1c(=O)n(-c2ccccc2)c(=O)c2sccc21)N1CCCC1	0	1	105*	6	-6	-3
COc1ccc(NC(=S)NC2CC3CCC(C2)N3Cc2ccco2)cc1 (stereo unspecified)	0	16	-3	-84	-7	2
O=C(NCc1nnc(SCC(=O)N2CCOCC2)o1)c1ccccc1F	-1	17	6	-35	-5	-2
O=C(c1ccco1)N1CCN(C(=O)c2cc(-c3ccccc3)nc3ccccc23)CC1	-2	2	8	-3	-7	8
COc1ccc(C(=O)NNC(=O)CNC(=O)C2CCCCC2)cc1	-1	0	3	-45	-5	-2
CC(=O)c1cccc(NC(=S)NC(=O)c2ccc(C)cc2Cl)c1	-2	24	13	-27	-16	-1
Cc1cccc(OCCCC(=O)Nc2ccc(N(C)C)cc2)c1	0	2	77*	-36	9	25
Cc1ccc(CNC(=O)CSc2nc3[nH]ncc3c(=O)[nH]2)cc1	-1	-6	1	10	5	-15
CCOC(=O)c1ccc(S(=O)(=O)N2CCNCC2)cc1	-7	-5	11	54*	4	-10
O=C(Cc1cccs1)NNC(=O)C12CC3CC(CC(C3)C1)C2	-1	29	5	0	-14	1
NC1=NC(=O)/C(=C/c2cn(CCC(=O)O)nc2-c2ccc(F)cc2)S1	-14	2	55*	11	-4	1
S=c1[nH]nc(C2CCCCC2)n1/N=C/c1cccs1	2	0	-3	-48	-5	11
CN(C)C(=O)c1cc(C(=O)c2ccccc2Cl)c[nH]1	2	-3	13	-8	0	-7
CCCCN(CC(=O)Nc1c(C)cccc1CC)C(=O)SCC	2	2	21	-5	-6	0
Cc1ccc(-c2nn(C)c(=O)c3ccccc23)cc1CNC(=O)Cn1nc(-c2ccccc2)c2ccccc2c1=O	-31	28	-23	77*	60	1
CC1(c2ccccc2)CC(C)(C)N2C(=O)C3(C(C#N)=C(N)Oc4cc(O)ccc43)c3cccc1c32 (stereo unspecified)	0	0	1	61*	-4	3
COc1ccc(CCNC(=O)c2cc(-c3ccncc3)nc3c(Cl)cccc23)cc1OC	0	0	11	-21	-7	-6
SMILES	Mcl-1 Bim block	Hck Nef HTS	Mcl1 Noxa PPI	Mcl1 Bid PPI	14-3-3 Bad inh	eIF4E 4G PPI
Cc1cc(-c2nn(-c3ccccc3)cc2/C=C2\SC(N)=NC2=O)ccc1OC(C)C	94*	0	-3	0	-5	0
Cc1cc(C)cc(N(CC(=O)NC2CCC(C)CC2)S(=O)(=O)c2c(C)noc2C)c1 (stereo unspecified)	-6	-5	13	89*	8	0
COc1cccc(/C=N/n2c(SC)nnc2-c2ccccc2)c1OC	-2	1	-2	-18	-7	0
C#CCOCCOCCOCCNc1nc(N2CCN(C(=O)[C@H](CCCCN)n3cc(C(N)CO)nn3)CC2)nc(N2CCN(C(=O)[C@H](CCC(=O)O)n3cc(C(N)CC(C)C)nn3)CC2)n1 (stereo partly specified)	.	15	15	13	17	0
NC(=O)CN(c1ccc([N+](=O)[O-])cc1)S(=O)(=O)c1ccccc1	0	23	17	-3	-2	0
CCN(C(=O)C1CCCCC1)c1nnc(-c2cccnc2)s1	2	0	23	-6	77*	1
O=C(Nc1ccc2ccccc2c1)NC1CCS(=O)(=O)C1 (stereo unspecified)	-2	18	9	-16	-4	0
CC(COc1ccccc1)N(CCCl)Cc1ccccc1 (stereo unspecified)	-1	2	34	55*	19	1
CC1CCC(C(C)C)C(OCC(O)CN2CCN(Cc3ccccc3)CC2)C1 (stereo unspecified)	-2	1	35	35	74*	-4
Cc1cc2c(ncn2Cc2ccccc2)c([N+](=O)[O-])c1C	-2	-2	-9	-5	11	-5
Nc1n[nH]c(=S)n1/N=C1/C(=O)Nc2ccccc21	0	18	71*	22	38	1
C/C(=N\Nc1cccc([N+](=O)[O-])c1)c1cc(F)ccc1O	.	7	3	6	-2	-3
O=C(O)C1CCCCC1C(=O)NCCc1ccncc1 (stereo unspecified)	-2	-6	28	-25	72*	-1
COc1ccc2nc(C)cc(SCC(=O)NNC(=O)COc3ccc(C)cc3)c2c1	-1	-1	-43	8	-1	1
CCC(Sc1nnc2c3ccccc3n(CC)c2n1)C(=O)Nc1sc2c(c1C#N)CCCC2 (stereo unspecified)	-3	2	0	-15	-5	3
Cc1noc(C(F)(F)F)c1C(=O)NNC(=O)c1ccccc1	.	2	8	-18	-14	-1
CCc1ccc(NC(=O)Cn2nc(C(F)(F)F)c3c2CCC3)cc1	-3	0	11	54*	14	-2
CCC(=O)Nc1nnc(Sc2ccc(N(C)C)cc2)s1	-2	3	14	-44	1	-2
CCc1ccccc1NS(=O)(=O)c1ccc2[nH]cc(C(=O)NCC3CCCO3)c(=O)c2c1 (stereo unspecified)	-2	1	72*	59*	36	0
COc1cc2c(cc1OC)C(c1ccccc1O)N(C1CC(=O)N(c3ccccc3)C1=O)CC2 (stereo unspecified)	1	0	5	-6	74*	-3
O=C(O)c1cc(C(=O)O)cc(-c2ccc(/C=c3/sc4nc5ccccc5n4c3=O)o2)c1	1	17	54*	-32	51	3
O=[N+]([O-])c1cc(S(=O)(=O)N2CCOCC2)ccc1N1CCCC1	-3	17	-14	-12	-1	-1
O=C1/C(=C\c2ccco2)SC(=S)N1c1ccc(O)cc1	-5	72*	4	-11	2	-2
O=C(Nc1nnc(-c2ccco2)s1)C1CCCCC1	-3	-1	-8	56*	-18	-11
